Results as given in PubChem BioAssay (Tox21).
Values joined by “and” are separate entries in the source; they are usually repeats but may differ in a detail not shown here. Equal values may be shown once. Records with an inconclusive call do not appear. More than one record can exist for a structure, and the calls need not agree. Active and inactive are the calls of the source. Calls follow the shape of the dose curve; as a rule, active = well fitted curve in the direction sought with a large enough effect in the repeat runs; inconclusive = weak or mixed curves; inactive = no such curve, though single readings can be large; an effect the other way counts as inactive or inconclusive.

Assays:
[1] = Human pregnane X receptor (PXR) small molecule agonists, qHTS cell viability counter screen (AID 1346977); also: nearly all actives have a fitted effect of over 50% in size; also: potency is read from the fitted curve at half-maximal effect
Outline: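 Readout is CellTiter-Fluor fluorescence from PXR-Luc HepG2 cells. Plated cells rested 5hr, then were treated with compounds for 24hr at 37C and 5% CO2, with reagent present during the last hour.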

[2] = Caspase-3/7 induction in HepG2 cells by small molecules, qHTS assay (AID 1346978); also: nearly all actives have a fitted effect of over 15% in size; also: potency is read from the fitted curve at half-maximal effect
Outline: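 Wild-type HepG2 cells, 2,000/well, settled 5 hr at 37 C and 5% CO2, then compound-treated for 17 hr; caspase-3/7 activity read by luminescent Caspase-Glo 3/7 after 30 min at room temperature.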

[3] = Caspase-3/7 induction in CHO-K1 cells by small molecules, qHTS cell viability counter screen (AID 1346979); also: nearly all actives have a fitted effect of over 35% in size; also: potency is read from the fitted curve at half-maximal effect
Outline: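 To flag cytotoxic compounds, treated CHO-K1 wild-type cells were given CellTiter-Fluor at 16hr and read fluorescently after 1hr at 37C; the caspase-3/7 luminescence was measured in these same wells.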

[4] = Caspase-3/7 induction in HepG2 cells by small molecules, qHTS cell viability counter screen (AID 1346981); also: nearly all actives have a fitted effect of over 30% in size; also: potency is read from the fitted curve at half-maximal effect
Outline: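 In this quantitative HTS counter screen, compounds delivered in DMSO were left on unmodified HepG2 cells for 16 hr at 37 C. Viability was then determined fluorometrically with CellTiter-Fluor, in parallel with caspase-3/7 induction in the same wells.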

[5] = target: Cytochrome P450 2D6 (Homo sapiens) (UniProt P10635); assay: Cytochrome P450 Family 2 Subfamily D Member 6 (CYP2D6) small molecule antagonists: luciferase reporter qHTS assay (AID 1671196); also: nearly all actives have a fitted effect of over 50% in size; also: potency is read from the fitted curve at half-maximal effect; as to activity change, negative = inhibition: series mostly up to about 120 µM
Outline: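 Test chemicals meet CYP2D6 plus proluciferin substrate (10 min, RT); NADPH regenerating solution then drives turnover for 1 h. Detection reagent halts the reaction; luminescence measured after 20 min.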

[6] = target: Cytochrome P450 2C19 (Homo sapiens) (UniProt P33261); assay: Cytochrome P450 Family 2 Subfamily C Member 19 (CYP2C19) small molecule antagonists: luciferase reporter qHTS assay (AID 1671197); also: nearly all actives have a fitted effect of over 65% in size; also: potency is read from the fitted curve at half-maximal effect; as to activity change, negative = inhibition: series mostly up to about 120 µM
Outline: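 P450-Glo CYP2C19 system: enzyme-substrate mix with compound 10 min at room temperature, then NADPH regeneration solution, 1 h at 37C. Proluciferin-to-luciferin conversion detected by luminescence after 20 min with detection reagent; ketoconazole as positive control.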

[7] = target: Cytochrome P450 2C9 (Homo sapiens) (UniProt P11712); assay: Cytochrome P450 Family 2 Subfamily C Member 9 (CYP2C9) small molecule antagonists: luciferase reporter qHTS assay (AID 1671198); also: nearly all actives have a fitted effect of over 50% in size; also: potency is read from the fitted curve at half-maximal effect; as to activity change, negative = inhibition: series mostly up to about 120 µM
Outline: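 P450-Glo proluciferin substrate with CYP2C9 enzyme; 10 min RT preincubation, then NADPH regeneration 1 h at 37C; luciferin detection reagent 20 min RT, luminescence in relative luminescence units.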

[8] = target: Cytochrome P450 1A2 (Homo sapiens) (UniProt P05177); assay: Cytochrome P450 Family 1 Subfamily A Member 2 (CYP1A2) small molecule antagonists: luciferase reporter qHTS assay (AID 1671199); also: nearly all actives have a fitted effect of over 50% in size; also: potency is read from the fitted curve at half-maximal effect; as to activity change, negative = inhibition: series mostly up to about 120 µM
Outline: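 Steps: enzyme-substrate mix dispensed; test compounds and furafylline control pinned in; 10 min room temperature; NADPH regeneration solution added, 1 h; reaction stopped with luciferin detection reagent; luminescence read after 20 min.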

[9] = target: Voltage-gated inwardly rectifying potassium channel KCNH2 (Homo sapiens) (UniProt Q12809); assay: Human Ether-a-go-go-Related Gene (hERG) channel small molecule antagonists: fluorescence cell-based qHTS assay (AID 1671200); also: nearly all actives have a fitted effect of over 50% in size; also: potency is read from the fitted curve at half-maximal effect;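 as to activity change, negative = inhibition: hERG-expressing U2OS cells given a thallium stimulus after FluxOR II dye loading; series mostly up to about 77 µM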
Outline: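 Measured: Tl+ flux via fluorescence (480/540 nm) in hERG-expressing U2OS cells after 1 h dye loading at room temperature.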

[10] = target: Cytochrome P450 3A4 (Homo sapiens) (UniProt P08684); assay: Cytochrome P450 Family 3 Subfamily A Member 4 (CYP3A4) small molecule antagonists: luciferase reporter qHTS assay (AID 1671201)
Outline: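 Setup: enzyme-substrate mix, compound pin transfer, 10 min RT. Reaction: NADPH regeneration solution, 1 h RT. Readout: detection reagent stops turnover, luminescence measured after 20 min, expressed in relative luminescence units.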

[11] = Caspase-3/7 induction in CHO-K1 cells by small molecules, qHTS assay (AID 1346980); also: nearly all actives have a fitted effect of over 15% in size
Outline: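 Wild-type CHO-K1 cells exposed to compounds for 17hr at 37 C, 5% CO2. Caspase-3/7 activity then measured by Caspase-Glo 3/7 luminescence after 30min at room temperature.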

[12] = target: Nuclear receptor subfamily 1 group I member 2 (Homo sapiens) (UniProt O75469); assay: CYP3A4 induction through human pregnane X receptor (PXR) by small molecules, qHTS assay (AID 1346984); also: nearly all actives have a fitted effect of over 40% in size
Outline: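 Induction measured in HepG2-based DPX-2 cells co-expressing human PXR and a CYP3A4 promoter-driven luciferase. After a 24-hour compound exposure, cells received CYP3A4 luciferin substrate at 3uM final for 3 hours, and light output was then recorded.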

[13] = target: Nuclear receptor subfamily 1 group I member 2 (Homo sapiens) (UniProt O75469); assay: Human pregnane X receptor (PXR) activation by small molecules, qHTS assay (AID 1346985); also: nearly all actives have a fitted effect of over 40% in size
Outline: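 DPX-2 cells (HepG2 co-transfected with a PXR response element and a CYP3A4-promoter luciferase construct) were seeded at 2,000 per well, rested 5 hr at 37C, then exposed to DMSO-dissolved compounds for 24 hr. Activation was read as luciferase luminescence.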

[14] = target: Nuclear receptor subfamily 1 group I member 2 (Rattus norvegicus) (UniProt Q9R1A7); assay: Rat pregnane X receptor (rPXR) activation by small molecules, qHTS assay (AID 1346983); conditions: rPXR luciferase reporter cells, One-Glo luminescence, 24 h; max activation: stronger effect = higher value; also: nearly all actives have a fitted effect of over 20% in size
Outline: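 Cell-based rPXR activation assay: rPXR cells, 2,000 per well, rested 5hr at 37 C, then exposed to compounds in DMSO for 24 hr at 37 C. Luciferase activity read by One-Glo luminescence after 30 min at room temperature.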

[15] = target: Nuclear receptor subfamily 1 group I member 2 (Homo sapiens) (UniProt O75469); assay: Human pregnane X receptor (PXR) small molecule agonists, qHTS assay (AID 1346982); also: nearly all actives have a fitted effect of over 35% in size; also: potency is read from the fitted curve at half-maximal effect
Outline: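 Reporter HepG2 cells expressing PXR-Luc are cultured in charcoal-stripped FBS (5%), treated with compounds for 24 hr at 37 C, and assayed by ONE-Glo luminescence after 30 min at room temperature.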
% is scaled to controls: 0 for no effect and ±100 for the full control effect.

Chain of Voltage-gated inwardly rectifying potassium channel KCNH2 (Homo sapiens) (Q12809 whole entry, looked up): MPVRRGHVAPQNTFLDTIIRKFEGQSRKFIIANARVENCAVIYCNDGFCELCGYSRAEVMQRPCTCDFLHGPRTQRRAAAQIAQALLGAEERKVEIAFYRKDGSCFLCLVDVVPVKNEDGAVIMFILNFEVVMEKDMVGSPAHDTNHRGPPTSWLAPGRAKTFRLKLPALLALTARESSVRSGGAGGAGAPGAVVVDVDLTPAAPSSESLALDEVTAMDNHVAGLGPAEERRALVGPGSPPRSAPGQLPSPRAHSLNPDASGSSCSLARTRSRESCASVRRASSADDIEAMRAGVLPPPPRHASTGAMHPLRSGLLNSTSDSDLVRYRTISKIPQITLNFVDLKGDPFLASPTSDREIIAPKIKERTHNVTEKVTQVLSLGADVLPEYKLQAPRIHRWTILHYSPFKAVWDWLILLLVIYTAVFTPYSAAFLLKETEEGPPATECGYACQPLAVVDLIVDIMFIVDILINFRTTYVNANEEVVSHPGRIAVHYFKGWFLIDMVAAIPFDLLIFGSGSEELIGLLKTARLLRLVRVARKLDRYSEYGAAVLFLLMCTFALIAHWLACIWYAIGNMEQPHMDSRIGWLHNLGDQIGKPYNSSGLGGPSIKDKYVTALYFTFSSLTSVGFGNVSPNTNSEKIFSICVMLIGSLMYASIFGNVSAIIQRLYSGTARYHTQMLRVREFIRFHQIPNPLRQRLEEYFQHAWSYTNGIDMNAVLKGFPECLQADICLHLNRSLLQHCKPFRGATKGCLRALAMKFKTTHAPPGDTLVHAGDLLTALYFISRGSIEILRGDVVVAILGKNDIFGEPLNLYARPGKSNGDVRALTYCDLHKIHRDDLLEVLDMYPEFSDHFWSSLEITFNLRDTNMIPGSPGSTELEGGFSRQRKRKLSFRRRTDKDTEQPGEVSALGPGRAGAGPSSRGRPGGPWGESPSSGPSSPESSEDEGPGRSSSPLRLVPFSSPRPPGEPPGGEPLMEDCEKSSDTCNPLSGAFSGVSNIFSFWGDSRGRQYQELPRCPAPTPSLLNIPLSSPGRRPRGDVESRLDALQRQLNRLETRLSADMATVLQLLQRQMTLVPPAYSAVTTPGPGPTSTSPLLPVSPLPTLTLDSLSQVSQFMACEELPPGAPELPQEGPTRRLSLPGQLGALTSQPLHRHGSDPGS
Chain of Cytochrome P450 2D6 (Homo sapiens) (P10635 whole entry, looked up): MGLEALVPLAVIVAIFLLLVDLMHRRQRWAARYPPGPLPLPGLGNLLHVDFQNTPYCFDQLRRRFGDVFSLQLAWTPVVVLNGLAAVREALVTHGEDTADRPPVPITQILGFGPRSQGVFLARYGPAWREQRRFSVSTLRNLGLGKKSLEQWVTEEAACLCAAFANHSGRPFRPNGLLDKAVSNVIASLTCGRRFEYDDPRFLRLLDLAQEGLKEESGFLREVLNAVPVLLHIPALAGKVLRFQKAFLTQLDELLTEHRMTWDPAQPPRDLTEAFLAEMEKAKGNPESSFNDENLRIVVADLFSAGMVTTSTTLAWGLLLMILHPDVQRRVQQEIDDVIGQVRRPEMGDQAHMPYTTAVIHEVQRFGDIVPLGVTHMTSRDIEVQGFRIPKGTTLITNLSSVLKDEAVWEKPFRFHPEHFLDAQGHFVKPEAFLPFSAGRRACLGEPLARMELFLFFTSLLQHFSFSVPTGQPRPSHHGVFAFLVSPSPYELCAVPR
Chain of Cytochrome P450 1A2 (Homo sapiens) (P05177 whole entry, looked up): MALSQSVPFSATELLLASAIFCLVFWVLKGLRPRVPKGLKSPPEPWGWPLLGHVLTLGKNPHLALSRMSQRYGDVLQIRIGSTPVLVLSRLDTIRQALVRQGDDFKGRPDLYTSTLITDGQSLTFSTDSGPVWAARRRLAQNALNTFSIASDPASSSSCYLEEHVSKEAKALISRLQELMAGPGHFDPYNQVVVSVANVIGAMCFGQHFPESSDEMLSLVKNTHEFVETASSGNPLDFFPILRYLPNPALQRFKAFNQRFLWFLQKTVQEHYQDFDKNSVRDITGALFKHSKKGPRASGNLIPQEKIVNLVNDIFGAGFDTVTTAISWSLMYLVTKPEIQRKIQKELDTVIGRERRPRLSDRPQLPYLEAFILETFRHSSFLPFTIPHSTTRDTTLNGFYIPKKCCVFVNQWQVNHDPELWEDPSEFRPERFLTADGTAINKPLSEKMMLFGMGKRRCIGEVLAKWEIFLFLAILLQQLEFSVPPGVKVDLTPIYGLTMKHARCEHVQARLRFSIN
Chain of Nuclear receptor subfamily 1 group I member 2 (Homo sapiens) (O75469 whole entry, looked up): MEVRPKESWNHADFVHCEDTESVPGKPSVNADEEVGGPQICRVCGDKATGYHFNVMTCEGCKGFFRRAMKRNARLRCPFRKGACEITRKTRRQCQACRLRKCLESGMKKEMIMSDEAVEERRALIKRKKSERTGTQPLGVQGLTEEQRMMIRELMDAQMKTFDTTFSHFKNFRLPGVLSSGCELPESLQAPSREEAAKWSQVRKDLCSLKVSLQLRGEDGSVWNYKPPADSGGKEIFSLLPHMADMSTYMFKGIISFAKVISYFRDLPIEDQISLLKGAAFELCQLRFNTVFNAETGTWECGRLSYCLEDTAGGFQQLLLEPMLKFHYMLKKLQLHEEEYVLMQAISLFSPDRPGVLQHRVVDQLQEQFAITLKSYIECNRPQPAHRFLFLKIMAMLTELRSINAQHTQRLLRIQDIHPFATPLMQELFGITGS
Chain of Cytochrome P450 2C19 (Homo sapiens) (P33261 whole entry, looked up): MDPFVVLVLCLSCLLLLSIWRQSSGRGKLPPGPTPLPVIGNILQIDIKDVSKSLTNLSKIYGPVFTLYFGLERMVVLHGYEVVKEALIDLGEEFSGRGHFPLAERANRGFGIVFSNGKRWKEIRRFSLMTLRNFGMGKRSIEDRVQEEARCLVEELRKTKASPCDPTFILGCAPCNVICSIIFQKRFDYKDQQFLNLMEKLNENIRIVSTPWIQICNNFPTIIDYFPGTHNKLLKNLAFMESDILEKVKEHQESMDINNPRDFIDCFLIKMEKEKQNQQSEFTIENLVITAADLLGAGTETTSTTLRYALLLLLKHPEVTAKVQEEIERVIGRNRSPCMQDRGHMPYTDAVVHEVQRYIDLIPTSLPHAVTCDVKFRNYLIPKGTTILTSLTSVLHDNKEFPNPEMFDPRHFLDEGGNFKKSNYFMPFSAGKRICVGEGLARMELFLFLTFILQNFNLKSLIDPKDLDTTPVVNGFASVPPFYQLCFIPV
Chain of Cytochrome P450 2C9 (Homo sapiens) (P11712 whole entry, looked up): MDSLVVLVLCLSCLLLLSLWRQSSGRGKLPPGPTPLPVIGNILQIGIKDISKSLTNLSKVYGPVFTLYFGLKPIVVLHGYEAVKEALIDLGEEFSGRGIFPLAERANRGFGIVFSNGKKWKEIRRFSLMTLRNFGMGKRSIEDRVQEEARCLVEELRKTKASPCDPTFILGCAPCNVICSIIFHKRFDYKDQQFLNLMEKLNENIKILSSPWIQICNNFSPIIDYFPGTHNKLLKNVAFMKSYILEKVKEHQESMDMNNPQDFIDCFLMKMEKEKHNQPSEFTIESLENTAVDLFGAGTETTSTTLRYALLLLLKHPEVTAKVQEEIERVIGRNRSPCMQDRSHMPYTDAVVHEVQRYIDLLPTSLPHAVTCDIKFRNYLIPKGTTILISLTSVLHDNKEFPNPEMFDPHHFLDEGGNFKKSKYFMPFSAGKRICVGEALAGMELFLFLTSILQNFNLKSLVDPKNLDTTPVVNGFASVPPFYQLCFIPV
Chain of Nuclear receptor subfamily 1 group I member 2 (Rattus norvegicus) (Q9R1A7 whole entry, looked up): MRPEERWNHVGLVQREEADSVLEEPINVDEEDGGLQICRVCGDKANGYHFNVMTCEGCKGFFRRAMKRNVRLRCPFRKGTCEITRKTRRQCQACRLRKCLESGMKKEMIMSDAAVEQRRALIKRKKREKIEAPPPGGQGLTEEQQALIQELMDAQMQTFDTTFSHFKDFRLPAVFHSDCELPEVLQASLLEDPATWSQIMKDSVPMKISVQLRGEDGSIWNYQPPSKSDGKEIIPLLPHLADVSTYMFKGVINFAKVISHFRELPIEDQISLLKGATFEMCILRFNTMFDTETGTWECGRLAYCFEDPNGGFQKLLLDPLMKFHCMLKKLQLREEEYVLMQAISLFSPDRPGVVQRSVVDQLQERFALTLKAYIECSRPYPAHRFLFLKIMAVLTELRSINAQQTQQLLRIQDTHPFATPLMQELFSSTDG
Chain of Cytochrome P450 3A4 (Homo sapiens) (P08684 whole entry, looked up): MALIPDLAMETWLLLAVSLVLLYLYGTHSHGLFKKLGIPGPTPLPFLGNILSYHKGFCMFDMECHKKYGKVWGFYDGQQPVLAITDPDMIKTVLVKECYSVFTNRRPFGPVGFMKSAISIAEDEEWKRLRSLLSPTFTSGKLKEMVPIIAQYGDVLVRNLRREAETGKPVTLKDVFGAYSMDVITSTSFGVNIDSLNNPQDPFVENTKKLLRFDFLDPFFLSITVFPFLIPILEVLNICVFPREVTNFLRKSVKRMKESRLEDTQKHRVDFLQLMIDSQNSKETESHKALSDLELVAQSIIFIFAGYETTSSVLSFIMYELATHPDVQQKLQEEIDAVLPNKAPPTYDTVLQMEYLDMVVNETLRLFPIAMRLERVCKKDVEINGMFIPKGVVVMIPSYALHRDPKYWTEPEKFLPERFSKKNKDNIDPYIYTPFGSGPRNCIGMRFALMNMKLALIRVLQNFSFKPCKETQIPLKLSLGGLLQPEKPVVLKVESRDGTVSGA

CCOCCOCCO
36.6 µM (active) and inactive: Potency [6]
inactive: Potency [1] | Potency [2] | Potency [3] | Potency [4] | Potency [5] | Potency [7] | Potency [8] | Potency [9] | Potency [10]

Cc1c(OCC(F)(F)F)ccnc1CS(=O)c1nc2ccccc2[nH]1 (stereo unspecified)
inactive: Potency [1] | Potency [2] | Potency [4] | Potency [9]
active: Potency [5] 2.83 µM and 1.23 µM | Potency [6] 5.64 µM and 3.89 µM | Potency [7] 35.6 µM and 12.3 µM | Potency [8] 31.7 µM and 13.8 µM

CC(=O)O[C@]1(C(C)=O)CC[C@H]2[C@@H]3C=C(Cl)C4=CC(=O)[C@@H]5C[C@@H]5[C@]4(C)[C@H]3CC[C@@]21C
inactive: Potency [1] | Potency [2] | Potency [11] | Potency [4] | Potency [12] | Potency [13] | Potency [5] | Potency [8] | Potency [9] | Potency [10]
active: Potency [7] 15.9 µM and 31.7 µM and 13.8 µM
inactive and 39.9 µM (active): Potency [6]

CCCCCCCCCC(=O)OC
inactive: Potency [1] | Potency [2] | Potency [3] | Potency [4] | Potency [5] | Potency [6] | Potency [7] | Potency [8] | Potency [9] | Potency [10]

O=C(c1ccc(OCCN2CCCCC2)cc1)c1c(-c2ccc(O)cc2)sc2cc(O)ccc12
active: Potency [1] 21.7 µM and 24.3 µM and 23.7 µM | Potency [3] 54.5 µM and 61.1 µM and 26.6 µM | Potency [4] 61.2 µM and 61.1 µM | Potency [9] 21.9 µM and 43.6 µM
68.7 µM (active) and inactive: Potency [2]

Cn1cnc([N+](=O)[O-])c1Sc1ncnc2nc[nH]c12
44.5 µM (active) and inactive: Potency [5]
inactive: Potency [2] | Potency [7] | Potency [8] | Potency [9] | Potency [10]
active: Potency [3] 51.1 µM | Potency [4] 48.2 µM

O=C=Nc1ccc(Cc2ccc(N=C=O)cc2)cc1
active: Potency [7] 6.98 µM
inactive: Potency [1] | Potency [2] | Potency [3] | Potency [4] | Potency [5] | Potency [8] | Potency [9]

Cc1ncc[nH]1
inactive: Potency [1] | Potency [2] | Potency [3] | Potency [4] | max activation [14] 1.32% | Potency [5] | Potency [7] | Potency [8] | Potency [9]
39.8 µM (active) and inactive: Potency [6]

COc1ccccc1/C=C/C=O
active: Potency [6] 39.9 µM | Potency [8] 29 µM and 25.2 µM
inactive: Potency [1] | Potency [2] | Potency [11] | Potency [4] | Potency [5] | Potency [7] | Potency [9] | Potency [10]

OC(CCl)CCl
inactive: Potency [1] | Potency [2] | Potency [3] | Potency [4] | Potency [15] | Potency [5] | Potency [6] | Potency [7] | Potency [9] | Potency [10]

Nc1ccccc1N
inactive and 47.2 µM (active): Potency [3]
active: Potency [2] 2.22 µM and 9.41 µM | Potency [4] 15 µM | Potency [15] 1.76 µM and 7.7 µM | Potency [5] 36.4 µM and 7.31 µM | Potency [6] 40.9 µM and 17.8 µM | Potency [8] 2.58 µM and 13.8 µM
inactive: Potency [11] | Potency [9]

CN(C)C(=N)N=C(N)N
inactive: Potency [1] | Potency [2] | Potency [3] | Potency [4] | max activation [14] -2.9%

CC(C(=O)O)c1cccc(C(=O)c2ccccc2)c1 (stereo unspecified)
inactive and 24.5 µM (active): Potency [8]
active: Potency [6] 39.9 µM | Potency [7] 31.7 µM and 30.9 µM
inactive: Potency [2] | Potency [3] | Potency [11] | Potency [4] | Potency [5] | Potency [9] | Potency [10]

CCC(C)OC(=O)c1ccc(O)cc1 (stereo unspecified)
active: Potency [15] 69 µM and 54.5 µM | Potency [5] 63.3 µM | Potency [6] 35.8 µM and 25.2 µM | Potency [8] 20.1 µM and 35.6 µM
inactive: Potency [1] | Potency [2] | Potency [3] | Potency [4] | Potency [9] | Potency [10]

Cc1cc2nc3c(=O)[nH]c(=O)nc-3n(C[C@H](O)[C@H](O)[C@H](O)CO)c2cc1C
inactive: Potency [2] | Potency [11] | max activation [14] -0.456% | Potency [13] | activity change, negative = inhibition [7] -0.762% [at 23.6 µM] | Potency [10]

C/C=C/C(=O)O
inactive: Potency [1] | Potency [2] | Potency [3] | Potency [4] | Potency [15] | Potency [5] | Potency [6] | Potency [7] | Potency [8] | Potency [9] | Potency [10]

CCCCc1oc2ccccc2c1C(=O)c1cc(I)c(OCCN(CC)CC)c(I)c1
inactive: Potency [11]
active: Potency [1] 43.6 µM and 26.6 µM | Potency [3] 48.9 µM | Potency [4] 48.9 µM
